Source: PubChem BioAssay (NCATS)
Results filed as inconclusive are left out. Active and inactive are the calls of the source. The call rests on the fitted dose curve; in most records, active means well fitted inhibition curve with a large enough effect; inconclusive means small, poorly fitted or top-dose-only effect; inactive means flat fitted curve, though single readings scatter.

What was measured:
Experiment in all cases: qHTS profiling for inhibitors of Plasmodium falciparum proliferation (AID 504749); further: nearly all actives have a fitted effect of over 60% in size
Conditions in all cases: P. falciparum in erythrocytes, SYBR Green DNA, 72 h; series mostly up to 28.7 µM
[1] = tested on: CP291
Procedure, shortened: (§1)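 Readout was DNA-dye fluorescence from lysed cultures, ex 485/em 535 nm. Parasitized red cells had grown 72 h with compound; data scaled between 0.29 uM artemisinin and DMSO wells and corrected using vehicle-only plates.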

[2] = tested on: CP297
Procedure, shortened: as §1

[3] = tested on: CP305
Procedure, shortened: as §1

[4] = tested on: CP315
Procedure, shortened: as §1

[5] = tested on: CP325
Procedure, shortened: as §1

[6] = tested on: CP329
Procedure, shortened: as §1

[7] = tested on: CP335
Procedure, shortened: as §1

[8] = tested on: DFO2036
Procedure, shortened: as §1

[9] = tested on: DIV14
Procedure, shortened: as §1

[10] = tested on: DIV17
Procedure, shortened: as §1

[11] = tested on: DIV30
Procedure, shortened: as §1

[12] = tested on: Dd2
Procedure, shortened: as §1

[13] = tested on: ECU
Procedure, shortened: as §1

[14] = tested on: FAB9
Procedure, shortened: as §1

[15] = tested on: GB4
Procedure, shortened: as §1

[16] = tested on: HB3
Procedure, shortened: as §1

[17] = tested on: ICS
Procedure, shortened: as §1

[18] = tested on: JCK
Procedure, shortened: as §1

[19] = tested on: N140
Procedure, shortened: as §1

[20] = tested on: P93_24
Procedure, shortened: as §1

Measured: Potency
Potency means the concentration at half of the fitted maximal effect.

CCn1cc(C(=O)O)c(=O)c2cnc(N3CCCC3)nc21
inactive: all assays above

Nc1ccc(C(=O)O)cc1
inactive: all assays above

O=c1ccc2ccccc2o1
inactive: all assays above

CC(=O)Nc1c(I)cc(I)c(C(=O)O)c1I
not listed: [20]
inactive: all other assays above

CCCCCC=CCC=CCCCCCCCC(=O)OCC
inactive: all assays above

COc1cc(C(=S)N2CCOCC2)cc(OC)c1OC
inactive: all assays above

COCc1c(C(C)C)nc(C(C)C)c(/C=C/[C@@H](O)C[C@@H](O)CC(=O)O)c1-c1ccc(F)cc1
inactive: all assays above

COc1ccc(CCN2CCC(Nc3nc4ccccc4n3Cc3ccc(F)cc3)CC2)cc1
active: [1] 4.26 µM | [2] 5.36 µM | [3] 4.26 µM | [4] 12 µM | [5] 4.26 µM | [6] 9.53 µM | [7] 3.79 µM | [8] 3.55 µM | [9] 4.78 µM | [10] 4.78 µM | [11] 13.5 µM | [12] 8.91 µM | [13] 2 µM | [14] 3.16 µM | [15] 1.9 µM | [16] 4.47 µM | [17] 2.82 µM | [18] 6.31 µM | [19] 3.55 µM | [20] 2.82 µM

Cc1cc(=O)n(-c2ccccc2)n1C
inactive: all assays above

NCCC(O)(P(=O)(O)O)P(=O)(O)O
inactive: all assays above

CC(=O)N(O)CCCCCNC(=O)CCC(=O)N(O)CCCCCNC(=O)CCC(=O)N(O)CCCCCN
active: [18] 10 µM
inactive: all other assays above

CN=C(NC#N)NCCSCc1csc(N=C(N)N)n1
inactive: all assays above

N[C@@H](Cc1cnc[nH]1)C(=O)O
inactive: all assays above

C=CCc1ccc(O)c(OC)c1
not listed: [20]
inactive: all other assays above

Cc1c(F)c(N2CCNC(C)C2)cc2c1c(=O)c(C(=O)O)cn2C1CC1 (stereo not given)
inactive: all assays above

COc1c2occc2c(OC)c2c(=O)cc(C)oc12
inactive: all assays above

Cc1c(N(C)CS(=O)(=O)O)c(=O)n(-c2ccccc2)n1C
inactive: all assays above

Cc1c(C(C)C)c(=O)n(-c2ccccc2)n1C
inactive: all assays above

CC(C)(CO)[C@@H](O)C(=O)NCCCO
inactive: all assays above

C[C@H]1[C@H](NC(=O)/C(=N/OC(C)(C)C(=O)O)c2csc(N)n2)C(=O)N1S(=O)(=O)O (stereo in doubt)
inactive: all assays above

O=C(O)c1cc2cc(Cc3cccnc3)ccc2o1
inactive: all assays above

O=C(O)CNC(=O)c1ccccc1
inactive: all assays above

C[C@]12CCC(=O)C=C1CC[C@H]1[C@@H]3CC[C@](O)(C(=O)CO)[C@@]3(C)C[C@H](O)[C@@]12F
inactive: all assays above

CC(=O)Oc1ccc(C(=C2CCCCC2)c2ccc(OC(C)=O)cc2)cc1
inactive: all assays above

COC(=O)[C@@H]1CC2=CC(=O)CC[C@]2(C)[C@@]23O[C@@H]2C[C@@]2(C)[C@@H](CC[C@@]24CCC(=O)O4)[C@H]13
inactive: all assays above

O=C(Nc1ccc(Cl)c(Cl)c1)C1CC1
inactive: all assays above

CC(C)(C)CC(C)(C)c1ccc(OCCOCC[N+](C)(C)Cc2ccccc2)cc1
active: [1] 4.78 µM | [2] 4.26 µM | [3] 4.78 µM | [4] 4.78 µM | [5] 4.78 µM | [6] 4.78 µM | [7] 1.51 µM | [8] 3.98 µM | [9] 3.38 µM | [10] 4.78 µM | [11] 4.26 µM | [12] 4.47 µM | [13] 5.01 µM | [14] 5.01 µM | [15] 3.38 µM | [16] 6.31 µM | [17] 1.26 µM | [18] 6.31 µM | [19] 3.98 µM | [20] 6.31 µM

N[C@H](CO)C(=O)O
inactive: all assays above

Cc1c(C(N)=O)cc([N+](=O)[O-])cc1[N+](=O)[O-]
inactive: all assays above

NCCc1ccn[nH]1
inactive: all assays above

CC(C)(C(=O)c1cccnc1)c1cccnc1
active: [18] 10 µM
inactive: all other assays above

CN1C(CCl)Nc2cc(Cl)c(S(N)(=O)=O)cc2S1(=O)=O (stereo not given)
inactive: all assays above

CCC(=O)c1c(O)cc(O)cc1O
inactive: all assays above

O=C(COc1ccc(Cl)cc1)N1CCN(Cc2ccc3c(c2)OCO3)CC1
inactive: all assays above

Cc1c(C)n(CCN(C)C)c2ccc(C(=O)OCCN(C)C)cc12
not listed: [15] | [17]
inactive: all other assays above

CCOC(=O)COc1ccc2c(C)c(CCN(CC)CC)c(=O)oc2c1Cl
not listed: [13]
inactive: all other assays above

COc1cc2c(cc1OC)C(C(C(=O)N(CCc1ccc(OC)c(OC)c1OC)CCc1ccc(OC)c(OC)c1OC)c1ccccc1)=NCC2 (stereo not given)
active: [1] 15.1 µM | [2] 3.38 µM | [3] 15.1 µM | [4] 13.5 µM | [5] 16.9 µM | [6] 13.5 µM | [7] 5.36 µM | [9] 1.35 µM | [10] 1.35 µM | [11] 1.35 µM | [12] 3.98 µM | [13] 2.24 µM | [14] 11.2 µM | [15] 7.57 µM | [16] 5.01 µM | [17] 0.199 µM | [18] 10 µM | [20] 2.24 µM
inactive: [8]

O=C(Nc1ccc(Oc2ccc(Cl)cc2)c(Cl)c1)c1cc(I)cc(I)c1O
not listed: [13] | [17]
inactive: all other assays above

Cc1ncc(CSSCc2cnc(C)c(O)c2CO)c(CO)c1O
inactive: all assays above

O=C1CCC(c2ccc(-n3ccnc3)cc2)=NN1
inactive: all assays above

CCCCC(CC)CN=C(N)NC(N)=NCCCCCCN=C(N)NC(N)=NCC(CC)CCCC (stereo not given)
active: [1] 1.69 µM | [2] 3.38 µM | [3] 1.69 µM | [4] 1.35 µM | [5] 1.2 µM | [6] 1.51 µM | [7] 1.51 µM | [8] 3.16 µM | [9] 1.35 µM | [10] 1.2 µM | [11] 1.2 µM | [12] 2 µM | [13] 1.12 µM | [14] 1.78 µM | [15] 1.51 µM | [16] 2.24 µM | [17] 0.316 µM | [18] 3.98 µM | [19] 1 µM | [20] 1.78 µM

C[N+]1(CCCCC[N+]2(C)CCCC2)CCCC1
inactive: all assays above

CCOC(=O)n1ccn(C)c1=S
inactive: all assays above

NC(=NCCCCCCN=C(N)/N=C(\N)Nc1ccc(Cl)cc1)/N=C(\N)Nc1ccc(Cl)cc1
active: [1] 1.35 µM | [2] 2.13 µM | [3] 1.2 µM | [4] 1.07 µM | [5] 1.9 µM | [6] 1.69 µM | [7] 1.69 µM | [8] 1.78 µM | [9] 1.07 µM | [10] 1.07 µM | [11] 1.51 µM | [12] 2 µM | [13] 2.24 µM | [14] 2 µM | [15] 1.07 µM | [16] 4.47 µM | [17] 0.355 µM | [18] 3.98 µM | [19] 0.004 µM | [20] 1 µM

CC1(C)CCC(NC(=O)[C@@H](N)CCC(=O)O)CC1
inactive: all assays above

CCCCCCCCCCCCCCCC[N+](C)(C)CC
active: [1] 4.78 µM | [2] 6.75 µM | [3] 6.01 µM | [4] 4.78 µM | [5] 6.01 µM | [6] 4.78 µM | [7] 4.78 µM | [8] 2.82 µM | [9] 7.57 µM | [10] 7.57 µM | [11] 5.36 µM | [12] 6.31 µM | [13] 5.01 µM | [14] 7.94 µM | [15] 3.79 µM | [16] 7.08 µM | [17] 1.41 µM | [19] 4.47 µM | [20] 5.62 µM

C#C[C@]1(OC(C)=O)CC[C@H]2[C@@H]3CCC4=C[C@@H](OC(C)=O)CC[C@@H]4[C@H]3CC[C@@]21C
inactive: all assays above

CCOC(=O)OC(C)OC1=C(C(=O)Nc2ccccn2)N(C)S(=O)(=O)c2ccccc21 (stereo not given)
inactive: all assays above

NCCCC[C@H](N[C@@H](CCc1ccccc1)C(=O)O)C(=O)N1CCC[C@H]1C(=O)O
inactive: all assays above

CCN(CC)C(=O)/C(C#N)=C/c1cc(O)c(O)c([N+](=O)[O-])c1
active: [12] 0.447 µM
not listed: [17]
inactive: all other assays above

Cc1cccn2c(=O)c(-c3nnn[nH]3)cnc12
inactive: all assays above
